Assay outcomes as filed in PubChem BioAssay.
Shown are actives, neighbours in structure and some others; about 4.1% of the full set was active somewhere.
ALR inh: inhibitors of human ALR sulfhydryl oxidase, primary screen, biochemical, H2O2 detection, HRP-luminol luminescence, single point. FAD-linked sulfhydryl oxidase ALR (Homo sapiens), P55789. purified ALR, DTT oxidation. inhibition, % (no concentration beside the values). hit rate 3.8% among 290,000;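 active = mean replicate inhibition above about 79%, with every replicate also reaching it, limit read from the data; inconclusive = only one of the two criteria met; inactive = mean below limit and not every replicate reaching it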
NSD2 inh: NSD2 histone methyltransferase inhibitors, primary screen, biochemical, AlphaScreen, single concentration, set 2; NSD2 peptide methylation, 120 min; inhibition, % at 12.5 µM; hit rate 0.54% among 310,000; AID 743445, 2014; in the data active = inhibition above about 50%
Target sequence (O96028 whole entry, looked up): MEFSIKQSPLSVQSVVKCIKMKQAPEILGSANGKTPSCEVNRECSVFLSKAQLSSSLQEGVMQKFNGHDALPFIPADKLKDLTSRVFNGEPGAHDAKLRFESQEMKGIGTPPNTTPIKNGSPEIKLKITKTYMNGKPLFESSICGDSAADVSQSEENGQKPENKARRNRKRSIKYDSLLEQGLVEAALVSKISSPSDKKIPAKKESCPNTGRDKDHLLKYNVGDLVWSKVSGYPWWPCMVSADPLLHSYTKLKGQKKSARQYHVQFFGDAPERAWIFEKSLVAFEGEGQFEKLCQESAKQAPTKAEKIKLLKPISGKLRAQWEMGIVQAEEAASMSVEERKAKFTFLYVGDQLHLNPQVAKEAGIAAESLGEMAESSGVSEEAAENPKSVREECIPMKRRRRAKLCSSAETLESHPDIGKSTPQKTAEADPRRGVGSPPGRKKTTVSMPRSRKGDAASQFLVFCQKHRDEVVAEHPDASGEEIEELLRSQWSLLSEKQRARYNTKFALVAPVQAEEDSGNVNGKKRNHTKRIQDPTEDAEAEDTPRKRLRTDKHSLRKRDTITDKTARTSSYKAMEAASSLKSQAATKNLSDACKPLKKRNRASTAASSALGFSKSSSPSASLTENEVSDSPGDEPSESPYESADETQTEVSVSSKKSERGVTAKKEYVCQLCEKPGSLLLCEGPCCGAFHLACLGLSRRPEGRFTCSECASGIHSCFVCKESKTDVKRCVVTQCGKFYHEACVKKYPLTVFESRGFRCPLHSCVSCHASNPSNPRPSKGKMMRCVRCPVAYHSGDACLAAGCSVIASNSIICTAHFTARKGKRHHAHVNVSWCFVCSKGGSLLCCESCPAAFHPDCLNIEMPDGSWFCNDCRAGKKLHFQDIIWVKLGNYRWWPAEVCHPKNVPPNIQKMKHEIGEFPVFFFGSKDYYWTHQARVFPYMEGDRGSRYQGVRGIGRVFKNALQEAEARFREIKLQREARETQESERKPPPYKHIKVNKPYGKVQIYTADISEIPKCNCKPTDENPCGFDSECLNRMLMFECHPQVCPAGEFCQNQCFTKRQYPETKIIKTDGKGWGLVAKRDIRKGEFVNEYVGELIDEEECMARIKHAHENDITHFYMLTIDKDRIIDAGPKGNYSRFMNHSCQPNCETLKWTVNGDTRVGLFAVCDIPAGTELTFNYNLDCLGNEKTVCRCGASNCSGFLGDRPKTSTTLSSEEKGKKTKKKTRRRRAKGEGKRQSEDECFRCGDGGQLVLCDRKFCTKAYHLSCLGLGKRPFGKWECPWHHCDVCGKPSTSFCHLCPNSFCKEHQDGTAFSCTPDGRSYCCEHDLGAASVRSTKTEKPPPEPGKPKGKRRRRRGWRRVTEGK
HIV Env fusion: inhibitors of HIV-1 Env-driven cell-cell fusion, primary screen, HeLa-JRFL effector, CEM21 target cells, luciferase. AID 651610, 2012. hit rate 1.1% among 360,000. inhibition, % at 12.3 µM;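 active = mean replicate inhibition score of at least 50 and every replicate individually at or above 50; inconclusive = only one of the two criteria met; inactive = mean below 50 and not all replicates reaching 50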;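 also: 0% = plate neutral controls and 100% = maraviroc near 300 nM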
CASP6 VEID inh: human caspase-6 inhibitors, primary screen, biochemical, VEID-R110 fluorescence, single point, set 2 | P55212 | purified caspase-6, Z-VEID-R110 cleavage fluorescence | inhibition, % at 12.5 µM | hit rate 0.53% among 350,000;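 active = mean inhibition across replicates at least about 35%, with every replicate also reaching that limit, limit read from the data; inconclusive = only one of the two criteria met; inactive = neither criterion met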;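 also: 0% = median of neutral control wells and 100% = no fluorescence left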
PglD DTNB: C. jejuni PglD acetyltransferase inhibitors, primary screen, biochemical, DTNB colorimetric, single point. UDP-N-acetylbacillosamine N-acetyltransferase PglD (Campylobacter jejuni). purified PglD enzyme, DTNB colorimetric CoA detection. inhibition, % at 12.5 µM. hit rate 0.098% among 360,000; in the data active = inhibition above about 16%, passing the limit was not always enough; inconclusive = no clear call, values can overlap the other calls
F508del corr: F508del CFTR correction, initial screen, CFBE line, single point; CFBE cells, YFP halide quenching; stimulated with forskolin plus potentiator P3; % fluorescence drop versus neutral controls; activity (quench increase), % at 7.58 µM; hit rate 0.36% among 350,000; AID 720511, 2013;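 active = mean added fluorescence quench of at least 8% versus neutral control, with both replicates also reaching 8%; inconclusive = only one of the mean or replicate conditions met; inactive = mean below 8% and not both replicates reaching 8%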;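 also: cells transiently co-express mutant CFTR-F508del with the halide-sensitive YFP; corrector assay measuring rescue of mutant channel to the surface after 24 h compound exposure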
* = called active by the depositor; ? = inconclusive; nt = not tested or not shown; [ ] = dose if it differs, or a comment.

SMILES | ALR inh | NSD2 inh | HIV Env fusion | CASP6 VEID inh | PglD DTNB | F508del corr
Cc1cccc(CS(=O)(=O)c2nnc([C@H](Cc3ccccc3)NC(=O)OC(C)(C)C)o2)c1 | 60 | nt | nt | nt | 1 | nt
O=C(NCc1ccco1)c1ccc(Oc2ccccc2)cc1 | 90* | 1 | 4 | nt | 1 | nt
Cc1ccc(Nc2nc(N)nc(CN3CCN(Cc4ccc5c(c4)OCO5)CC3)n2)cc1C | nt | 5 | -3 | -1 | nt | 4
CCOC(=O)c1ccc(N2CCOCC2)c(NC(=O)c2c(-c3ccccc3)noc2C)c1 | -6 | -1 | 5 | 0 | 5 | 16*
O=C1c2ccccc2C(=O)c2c(NCCCN(CCO)CCO)cccc21 | nt | 29 | -47 | -6 | nt | 4
N#CC1(C#N)CC(C=O)=C(N)C1(C#N)CC(=O)C12CC3CC(CC(C3)C1)C2 (stereo unspecified) | 96* | 10 | 39 | 15 | nt | nt
Cc1nnc(NC(=O)c2cc(-c3ccco3)nc3ccccc23)s1 | 0 | 6 | -2 | 53* | 1 | 1
COCC(=O)Nc1ccc2c(c1)OC[C@@H](C)N(C(=O)c1ccccc1)C[C@H](C)[C@@H](OC)CN(C)C2=O | nt | nt | nt | nt | 0 | 0
O=C(c1ccc(F)cc1)N1CC(=O)N2[C@H](CO)[C@H](c3ccc(C#Cc4ccc(F)cc4)cc3)[C@H]2C1 | nt | nt | nt | 0 | nt | 0
CN(C)c1ccc(NC(=O)CSc2nc(N)c(C(=O)Nc3ccc(N(C)C)cc3)s2)cc1 | 22 | -2 | 41* | -2 | -2 | nt
C[C@@H]1CN([C@H](C)CO)C(=O)c2cc(NC(=O)Nc3ccccc3)ccc2O[C@@H](C)CCCCO[C@H]1CN(C)C(=O)c1ccccc1 | nt | nt | 9[16.7 µM] | -5 | -5 | 2
N#C[C@H]1[C@@H](c2ccccc2C2=CCCC2)[C@@H](CO)N1S(=O)(=O)c1ccccc1 | nt | nt | nt | 4 | nt | -4
Cc1cccc(/C=C/C(=O)c2cc(Br)ccc(=O)c2O)c1 | 98* | 3 | nt | nt | 4 | nt
CC(=O)Nc1ccc2c(c1)C(=O)N(C)[C@@H]1CC[C@@H](CC(=O)NCCCN3CCOCC3)O[C@H]1CO2 | nt | nt | 17[16.7 µM] | nt | nt | -4
Cc1noc(C)c1S(=O)(=O)Nc1ccc2c(c1)C(=O)N([C@H](C)CO)C[C@H](C)[C@@H](CN(C)C(=O)Nc1ccc(C(F)(F)F)cc1)OCCCC[C@H](C)O2 | nt | nt | 44[16.7 µM] | -3 | 0 | -2
CC(=O)c1ccc(-c2ccc(C(=O)NC3CCCCCC3)o2)cc1 | 98* | nt | 1 | -2 | 2 | 0
COCCNC(=O)C(=O)NCC(c1ccc2c(c1)OCO2)N1CCN(c2ccc(F)cc2)CC1 (stereo unspecified) | 31 | 5 | 19 | 4 | -3 | 3
CCOC(=O)N=Nc1c(O)n(CC(=O)OC)c2ccccc12 | -8 | 5 | 10 | nt | 1 | nt
Cc1cc(C(=O)Nc2cccc3c2O[C@@H](CN(C)CC2CCCCC2)[C@H](C)CN([C@H](C)CO)C3=O)n(C)n1 | nt | nt | -5[16.7 µM] | 1 | 0 | 2
Cc1ccc(CN(C)CCc2ccccn2)cc1 | 96* | 9 | -25 | nt | 6 | nt
CC1(Cc2ccc(C(F)(F)F)o2)C(=O)Nc2cc(-c3ccc(F)cc3F)ccc21 (stereo unspecified) | nt | 3 | 62* | 1 | -6 | 1
COc1ccc2c3c(n(C)c2c1)[C@H](CO)N(C(=O)c1ccc(F)cc1)CC31CCN(C(=O)c2ccc(F)cc2)CC1 | nt | nt | 1[16.7 µM] | 2 | nt | 1
Cc1ccc(S(=O)(=O)Nc2cc(C)c(O)cc2C)cc1 | 98* | 0 | 9 | nt | nt | 1
Cc1noc(C)c1S(=O)(=O)N(C)C[C@H]1OCCCC[C@H](C)Oc2ccc(NS(=O)(=O)c3ccc(Cl)cc3)cc2C(=O)N([C@H](C)CO)C[C@@H]1C | nt | nt | 11[16.7 µM] | 1 | 2 | -1
COCCNC(=O)CN1CCOc2ccccc21 | nt | nt | -53 | 0 | -5 | 0
SMILES | ALR inh | NSD2 inh | HIV Env fusion | CASP6 VEID inh | PglD DTNB | F508del corr
O=[N+]([O-])c1ccc(-c2cnc(NO)nc2)cc1 | 99* | 2 | -19 | nt | -4 | nt
CC1Cc2nc(SCC(=O)Nc3ccc4c(c3)OCO4)n(Cc3ccccc3)c(=O)c2S1 (stereo unspecified) | -9 | -1 | nt | nt | 4 | nt
Cc1ccc(S(=O)(=O)NCC(=O)OCc2csc(CC(=O)Nc3ccccc3C)n2)cc1C | nt | 0 | 5 | 1 | 0 | -4
O=C1CCCc2c1sc1nc3n(c(=O)c21)CCCCC3 | -3 | -1 | -87 | nt | 1 | nt
COC1=CC(=O)C(C2CC(=O)c3c(O)cc(O)cc3O2)=CC1=O (stereo unspecified) | nt | 15 | -20 | 44* | nt | -4
O=C(C[C@H]1CC[C@@H]2[C@H](COC[C@H](O)CN2Cc2cccc(-c3ccncc3)c2)O1)N1CCN(c2ccccc2)CC1 | nt | nt | nt | 0 | -3 | -2
COc1ccc2[nH]cc(CCNS(=O)(=O)c3ccc(F)cc3)c2c1 | 22 | 1 | -72 | 0 | 6 | -2
O=C(CCCn1c(=S)[nH]c2cc3c(cc2c1=O)OCO3)N1CCN(C2CCCCC2)CC1 | 83* | 0 | -1 | nt | 0 | nt
C[C@@H]1CN([C@@H](C)CO)C(=O)Cc2cc(NS(=O)(=O)c3ccc(Cl)cc3)ccc2O[C@H]1CN(C)Cc1ccc(Cl)c(Cl)c1 | nt | nt | 83*[16.7 µM] | nt | -2 | 0
CCN(CC)c1ccc(NC(=O)c2cccnc2)c(C)c1 | 96* | 1 | -104 | nt | -5 | nt
Cc1cc(C(=O)Nc2ccc(S(=O)(=O)Nc3onc(C)c3C)cc2)cs1 | 97* | 0 | -7 | nt | nt | nt
O=c1oc2ccccc2c(Nc2ccc(O)cc2)c1[N+](=O)[O-] | 94* | 2 | nt | nt | -3 | nt
O=S1(=O)CC/C(=N\Nc2ccccc2)c2ccsc21 | 100* | -1 | 16 | 0 | nt | -3
CCCCN1CCc2c([nH]c3ccccc23)C1=O | 22 | nt | nt | nt | -1 | nt
CC1CCC2(CC1)NC(=O)N(CC(=O)c1cn(CCC#N)c3ccccc13)C2=O (stereo unspecified) | -5 | -1 | 0 | -1 | nt | 1
COc1ccc(C(=O)/C=C2\Sc3ccccc3N2C)cc1 | 31 | -9 | -201 | 0 | nt | 3
